Compounds with a hit are over-represented: about 2.9% of the library has one in this group of screens.
PLCg1 inh = PLC-gamma1 enzyme inhibitors, primary screen, biochemical, fluorescence, purified enzyme; 1-phosphatidylinositol 4,5-bisphosphate phosphodiesterase gamma-1 (Homo sapiens), P19174; fluorogenic substrate; inhibition, % at 12.2 µM; actives 0.84% (n = 370,000); AID 720700, 2013; in the data active = inhibition above about 9.5%
ADAM17 inh = ADAM17 inhibitors, primary screen, biochemical, QFRET. actives 0.83% (n = 370,000). recombinant ADAM17, EDANS/DABCYL FRET peptide cleavage. AID 720648, 2013. Disintegrin and metalloproteinase domain-containing protein 17 (Homo sapiens), P78536. inhibition, % at 6.95 µM;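 active = inhibition above the mean of compounds lying between control limits plus 3 SD, set per campaign, cut at about 8.5% in these data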;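 note: 0% = DMSO-only wells as the low control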
PLC-beta3 inh = human PLC-beta3 inhibitors, primary screen, biochemical, fluorescence | 1-phosphatidylinositol 4,5-bisphosphate phosphodiesterase beta-3 (Homo sapiens), Q01970 | Purified PLC-beta3, fluorogenic substrate | inhibition, % at 12.2 µM | actives 0.18% (n = 370,000); in the data active = inhibition above about 11%;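 note: 0% = median of compound wells on plate and 100% = full blocker control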
KLK7 zymogen act = proKLK7 zymogen activators, primary screen, biochemical, fluorescence intensity | actives 0.9% (n = 370,000) | Kallikrein-7 (Homo sapiens), P49862 | AID 652039, 2013 | activation, % at 7 µM | purified proKLK7, EDANS-DABCYL substrate fluorescence; 100% is mature enzyme control, 0% vehicle;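 active = activation above the mean of all tested compounds plus 3 SD, computed per campaign excluding outliers beyond control limits, cut at about 13% in these data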
ADAM10 inh = human ADAM10 inhibitors, primary screen, biochemical, QFRET, HTS; Disintegrin and metalloproteinase domain-containing protein 10 (Homo sapiens), O14672; recombinant ADAM10, EDANS/DABCYL FRET peptide cleavage, 3 h; inhibition, % at 7 µM; actives 0.62% (n = 370,000);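 active = inhibition above a per-campaign cutoff equal to the mean of compounds falling between control-based bounds plus 3 SD, cut at about 20% in these data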;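 note: 0% = DMSO wells while the 100% control is not disclosed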
KLK7 act conf = proKLK7 zymogen activators, confirmation, biochemical, fluorescence intensity, triplicate; shares compounds with KLK7 zymogen act; purified proKLK7, EDANS-DABCYL substrate fluorescence; scaled: vehicle 0, mature enzyme 100; activation, % at 7 µM; actives 68% (n = 3,200);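 active = activation, as change over the incubation, above the mean of all tested compounds plus 3 SD, cut at about 13% in these data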
EDANS interfere = EDANS-DABCYL substrate optical interference, artefact control for kallikrein-7 zymogen activator project, biochemical, fluorescence intensity, high throughput | shares compounds with KLK7 zymogen act | no enzyme, 4 h; solvent 0%, active enzyme control 100% | activation, % at 7 µM | actives 80% (n = 3,200) | AID 686952, 2013;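 active = activation above the all-compound mean plus 3 SD, ignoring values outside control-based bounds, cut at about 4.8% in these data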;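 note: value is the 4 h activation minus the activation read at time zero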
K7 EDANS ctr = counter-screen for kallikrein-7 activators: EDANS-DABCYL interference, dose response | shares compounds with KLK7 zymogen act | EDANS-DABCYL peptide fluorescence interference, no enzyme | EC50, µM | actives 20% (n = 250);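 active = compounds that raise the fluorescence signal in this interference counterscreen, with EC50 at or below 10 µM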;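 note: intact quenched peptide substrate alone read at 355 nm excitation and 520 nm emission; signal is fluorescence gain from T0 to T4 after four hours at room temperature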
An asterisk follows results filed as active; i = inactive; / = not tested or not shown.

SMILES	PLCg1 inh	ADAM17 inh	PLC-beta3 inh	KLK7 zymogen act	ADAM10 inh	KLK7 act conf	EDANS interfere	others
COc1cccc(-c2cnc3c(NC(C)=O)cc(-c4ccc(S(C)(=O)=O)cc4)cn23)c1	-86	-19	-140	-3	-62	/	/
CN1CCN(NC(=O)c2cc(-c3ccc(Cl)s3)nc3ccccc23)CC1	-335	-387	i	26*	i	-33	-24
O=C1CCCC2=C1C(c1ccc(O)c(O)c1)c1c(ccc3ncccc13)N2 (stereo not drawn)	-6	0	-6	0	-8	/	/
Nc1c(-c2ccc(F)cc2)nc2ncccn12	-22	-7	-24	8	-20	/	/
COc1ccc(-c2cc(C(=O)NCCN3CCOCC3)c3ccccc3n2)cc1	i	-206	i	15*	i	6	0
Cc1cc(=O)n2c3c(c4c(cc13)c(CN(C)C)cc(=O)n4C)OC2	-259	-51	-365	30*	-197	15*	17*
CCC(=O)N1CCc2cc(Br)c(S(=O)(=O)NCc3ccccc3OC)cc21	-2	2	0	0	-3	/	/
CCc1ccccc1-c1cc(C(=O)OC)c2n(c1=O)CCC2	1	-1	2	0	-3	/	/
COCCCNC(=O)CC1C[C@H](C(=O)N2CCOCC2)[C@@]2(C)c3[nH]c4ccccc4c3CCN2C1=O (stereo partly drawn)	4	-1	-1	-1	-1	/	/
O=C(OCC(=O)N1CCCC1=O)c1cc(Cl)ccc1O	-19	-16	-28	32*	-42	32*	32*
COCCNc1oc(/C=C/c2ccccc2)nc1C#N	i	i	i	106*	i	71*	76*
COc1ccc(-c2cc(C(=O)OCc3ccccn3)c3ccccc3n2)cc1	i	-372	i	22*	i	-19	-20
COc1cc(NC(=O)c2c(F)cccc2F)c(Cl)cc1Cl	-2	-1	-1	21*	-6	28*	27*
C[C@H](NC(=O)c1nc[nH]c1C(=O)N[C@@H](C)c1ccccc1)C(=O)OC(C)(C)C	1	2	6	0	12	/	/
COc1ccc(OC)c(/C=C/C(=O)Oc2ccc(C(C)=O)cc2)c1	i	-137	i	15*	-370	25*	32*
Nc1c(C(=O)NCCc2ccccc2)sc2nc(N3CCOCC3)c3c(c12)CCCC3	i	-262	i	152*	i	-19	-21
CCCN(CC(=O)Nc1ccccc1Br)CC(=O)Nc1ccc(F)c(F)c1F	2	0	3	0	3	/	/
COc1ccc(N=Nc2c(C)n[nH]c2C)cc1	8	3	2	-1	11	/	/
O=C(Nc1ccncc1)Nc1cccc(C(F)(F)F)c1	2	0	-3	0	1	/	/
O=C(O)c1cc(-c2ccc(Cl)s2)nc2ccccc12	-437	i	i	47*	i	36*	41*
CNC(=S)NNC(=O)c1cccc(N(C)C)c1	-19	-10	-23	14*	-36	13*	12*
Nc1ccc(-c2nc3cc(N)ccc3n2CCO)cc1	i	-394	i	68*	i	66*	69*
COC(=O)[C@]12C[C@H](CC(=O)NCCCCc3ccccc3)C(=O)N(Cc3cccc4ccccc34)C1=C[C@H](COCc1ccccc1)O[C@@H]2C	-1	-1	-2	-1	9	/	/
Cc1ccnc(SCc2ccc(C(=O)O)cc2)n1	2	-2	-6	0	-6	/	/
CCn1c(C)nnc1SCC(=O)Nc1nccs1	3	6	1	-1	15	/	/
SMILES	PLCg1 inh	ADAM17 inh	PLC-beta3 inh	KLK7 zymogen act	ADAM10 inh	KLK7 act conf	EDANS interfere	others
Cc1ccc(-c2nc3ncccn3c2NC(=O)C2CC2)cc1	i	-285	i	17*	i	32*	45*
Cc1cc(C)cc(Oc2coc3c(CN(C)C)c(O)ccc3c2=O)c1	i	i	i	71*	i	69*	80*
COc1cccc(CN2C(=O)c3cccc(N)c3C2=O)c1	i	-101	i	15*	-304	76*	79*
COC(=O)[C@@]1(C(C)C)N=C(c2cc(OC)c(OC)c(OC)c2)[C@]2(O1)C(=O)N(Cc1cn(Cc3ccccc3)nn1)c1ccc(F)cc12	-1	-2	1	0	-3	/	/
CS(=O)(=O)N1CCCCC1c1cc(C(=O)Nc2ccccc2)no1 (stereo not drawn)	8	3	3	0	4	/	/
CC(Oc1ccccc1)c1ccnc(N)n1 (stereo not drawn)	-1	-2	0	0	-3	/	/
O=C1CCC2(CCCCC2)N1CCCO	-2	-2	-1	0	-8	/	/
CCOC(=O)c1c(NC(=O)COC(=O)c2nccnc2N)sc(C(=O)N(C)C)c1C	-122	-150	-111	43*	i	42*	46*
Cc1ccc(C)c(N(C(=O)c2nsc(Cl)c2Cl)C(C(=O)NC2CCCC2)c2ccc(O)cc2)c1 (stereo not drawn)	-4	0	3	0	2	/	/
Cc1cc(C)c2c(n1)nn1c(NCCCN(C)C)cc(C)nc21	i	i	i	72*	i	46*	48*
Cc1[nH]c2ccccc2c1N=Nc1ccc(F)cc1	-44	-3	-71	1	10	/	/
CCCCN(CC)Cc1c(O)ccc2c3c(c(=O)oc12)CCC3	i	i	i	62*	i	68*	72*
COCCn1nnnc1C(c1cc2cccc(C)c2[nH]c1=O)N1CCN(c2ccccc2F)CC1 (stereo not drawn)	-44	-12	-52	20*	-49	17*	17*
N#CN1CCC(NS(=O)(=O)c2ccc(F)cc2)C1 (stereo not drawn)	-2	-1	2	/	-1	/	/

Source: PubChem
